Reference: publication PMC4336329 (PLoS ONE, 2015)
About 14,000 (4.5%) of roughly 310,000 compounds showed an effect of 50% or more. Effects have a minus sign here. Many of the other results were omitted from the sample, so strong results are more common in it than they were.

These compounds were tested against human ether-à-go-go-related gene (hERG) potassium channel (human, UniProt Q12809) (assay: primary screen, population patch clamp on CHO cells stably expressing hERG; higher = less effect of the substance).
Chain of human ether-à-go-go-related gene (hERG) potassium channel (Q12809 whole entry, looked up): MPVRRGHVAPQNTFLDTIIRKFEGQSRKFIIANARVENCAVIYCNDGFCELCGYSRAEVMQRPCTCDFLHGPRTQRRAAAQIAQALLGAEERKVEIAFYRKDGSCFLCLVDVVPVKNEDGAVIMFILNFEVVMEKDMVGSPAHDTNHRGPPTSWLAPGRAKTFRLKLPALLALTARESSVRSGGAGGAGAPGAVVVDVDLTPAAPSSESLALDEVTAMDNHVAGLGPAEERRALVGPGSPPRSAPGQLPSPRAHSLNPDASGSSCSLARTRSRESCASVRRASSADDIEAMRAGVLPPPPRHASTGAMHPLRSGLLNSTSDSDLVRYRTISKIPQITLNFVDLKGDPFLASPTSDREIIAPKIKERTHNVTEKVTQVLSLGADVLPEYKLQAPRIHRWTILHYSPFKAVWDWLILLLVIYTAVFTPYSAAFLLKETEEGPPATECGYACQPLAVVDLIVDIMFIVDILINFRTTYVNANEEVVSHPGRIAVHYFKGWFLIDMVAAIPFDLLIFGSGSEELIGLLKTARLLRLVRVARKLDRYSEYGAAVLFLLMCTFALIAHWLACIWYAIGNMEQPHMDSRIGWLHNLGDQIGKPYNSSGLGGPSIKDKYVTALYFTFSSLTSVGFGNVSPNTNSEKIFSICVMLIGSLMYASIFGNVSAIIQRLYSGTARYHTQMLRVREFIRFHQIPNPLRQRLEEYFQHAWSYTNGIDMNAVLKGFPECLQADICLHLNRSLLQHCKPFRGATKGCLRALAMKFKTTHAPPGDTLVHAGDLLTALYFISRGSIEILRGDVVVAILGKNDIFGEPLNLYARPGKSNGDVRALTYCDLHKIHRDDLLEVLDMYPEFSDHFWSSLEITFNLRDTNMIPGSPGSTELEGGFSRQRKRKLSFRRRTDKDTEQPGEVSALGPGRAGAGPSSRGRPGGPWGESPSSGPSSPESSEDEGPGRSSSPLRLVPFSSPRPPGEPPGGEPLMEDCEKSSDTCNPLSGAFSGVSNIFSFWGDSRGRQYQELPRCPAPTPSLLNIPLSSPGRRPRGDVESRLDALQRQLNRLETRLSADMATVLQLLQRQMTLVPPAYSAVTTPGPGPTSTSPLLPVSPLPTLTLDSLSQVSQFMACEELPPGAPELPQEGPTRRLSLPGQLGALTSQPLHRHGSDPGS
Method: Briefly, Chinese hamster ovary (CHO) cells stably expressing the hERG channel were dislodged from tissue culture flasks and dispensed into PPC plates. […] During the recording, background leak currents were estimated by a 100 ms step to -80 mV from an initial holding potential of -70 mV and subtracted from the subsequent current measurement. The campaign was conducted in two phases using slight differences in recording protocol. In the first phase, the initial voltage pulse used a 100 ms step to -30 mV from a holding potential of -70 mV, a 2 s conditioning step to +25 mV, and a 2 s test step to -30 mV. During the second phase of the screen, the potential during the conditioning step was raised to +45 mV. In both phases of the campaign, a secondary voltage pulse was applied using the same parameters as the second phase initial pulse. The initial and secondary pulses were applied in the absence of compound, and upon application of 1 μM and 10 μM test concentrations. […]
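Also: peak tail current of the secondary pulse compared with the same well before compound.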

SMILES | hERG current change (%, negative = inhibition) at 10uM [%]
Cc1nn(CC(=O)N2CCCCCC2)c(=O)c2cc3occc3n12 | 14.6
CC(C)(C)NC(=O)[C@@H]1C[C@@H]2CCCC[C@@H]2CN1C[C@@H](O)[C@H](Cc1ccccc1)NC(=O)[C@H](CC(N)=O)NC(=O)c1ccc2ccccc2n1.CS(=O)(=O)O | -72.1
COc1ccc(CCC(=O)OCC(=O)Nc2sccc2C(N)=O)cc1 | -5.4
COc1ccnc(Oc2ccc(F)cc2)c1C(=O)N/C=N/OCc1c(Cl)cccc1Cl | -5.9
Cc1cc(OCc2cc(C(=O)N(C)Cc3nonc3C)no2)cc(C)c1Cl | 11.8
OCC[C@H]1C[C@H](O)[C@@H](O)[C@]2(CCCc3ccccc3O2)O1 | 0.151
CCOc1ccc(OCC)c(NC(=O)C2CCN(c3nn4c(=O)cc(C)nc4s3)CC2)c1 | -30.5
CCN1CC(CN(C)Cc2nc(-c3cccs3)no2)CC1=O (centres unmarked) | 3.65
CCOC(=O)C1CCCN(C(=O)/C=C/c2ccc(OC)cc2)C1 (centres unmarked) | -23.6
Cc1ccc(SCCN2CCN(Cc3ccccc3)CC2)cc1.O=C(O)C(=O)O | -37
Cc1ccc(Nc2nnc(SCn3nnc4ccccc4c3=O)s2)cc1 | 2.83
COc1ccccc1C(=O)NCC1(c2ccccc2)CCCC1 | 1.65
COc1ccccc1NC(=O)CSc1nnc(CNC(=O)COc2ccc(Cl)cc2)o1 | -43.7
O=C(COC(=O)Cc1ccc(-c2ccccc2)cc1)NCc1ccccc1 | 20.8
OCC1(CC2CCCCO2)CCN(Cc2nc3ccccc3[nH]2)CC1 (centres unmarked) | 18
CN(C)CCCNC(=O)/C=C/c1ccc(OCc2c(F)cccc2Cl)cc1 | -67
O=C(CSc1ncnc2c1cnn2-c1cccc(Cl)c1)NCC1CCCO1 (centres unmarked) | 7.88
Cc1cc(OCC(=O)NCc2ccncc2)c2c(C)c(C)c(=O)oc2c1 | -40.6
CN(c1ccc(C(=O)N2CCCCC2)cc1)S(=O)(=O)c1ccccc1 | -10.8
O=C1c2ccccc2C(=O)N1CCN1CCCCC1 | -6.2
CCCCN1C(=O)c2ccc(C(=O)Nc3ccccc3N3CCOCC3)cc2C1=O | 7.18
CCCCNc1cc(C)nc(NCc2ccccc2)n1 | -59

SMILES | hERG current change (%, negative = inhibition) at 10uM [%]
CC(=O)N1N=C(c2ccc(C)cc2)CC1c1ccc2c(c1)OCO2 (centres unmarked) | -30.1
Cc1nn(CC(=O)NCCCN2CCC(Cc3ccccc3)CC2)c(=O)c2cc(-c3ccccc3)nn12 | -77
CN(C)S(=O)(=O)c1cccc(NC(=O)c2cncc(Br)c2)c1 | -3.39
C=CCc1ccc(OCCOCCN(C)C)c(OC)c1.O=C(O)C(=O)O | -27.5
COCCn1c(SCC(=O)Nc2nnc(C)s2)nnc1-c1ccncc1 | -0.996
COc1ccc(NC(=S)N2CCN(C/C=C/c3ccccc3)CC2)cc1 | -24.1
CCOc1ccccc1OCC(=O)OCC(=O)c1c(N)n(CC(C)C)c(=O)n(C)c1=O | -67.5
CN1C(=O)C(CC(=O)Nc2ccc(F)cc2)N(NC(=O)c2cccc(F)c2)C1=S (centres unmarked) | -3.79
N#Cc1ccccc1/C=N/Nc1nc(-c2ccccc2)c2cc(Cl)ccc2n1 | -46.3
Cc1c(C(=O)N2CC(C)OC(C)C2)sc2nc(-c3ccccc3)cn12 (centres unmarked) | -15.2
Cc1cc(NC(=O)CSc2nnc(-c3ccco3)n2Cc2ccco2)no1 | -24.7
O=C(CSc1nc(C(F)(F)F)cc(=O)[nH]1)N1CCCC1 | 19
Cc1ccc(S(=O)(=O)NC2=NCN(CCOC(=O)c3ccc([N+](=O)[O-])cc3)CN2)cc1 | 12.7
O=C(NCc1ccccc1)C1=C[C@@H](c2ccc3c(c2)OCO3)C[C@@H](OCc2ccc(CO)cc2)O1 | -25
O=C(CSCc1ccccc1)Nc1ccc2c(c1)OCO2 | 7.4
CCCC(=O)N1CCN(c2nc3ccc(Cl)cc3s2)CC1 | -70.2
Cc1ccccc1-n1c(C)nc2sccc2c1=O | -2.18
CCOc1cc(C(=O)N2CCC3(CC2)OCCO3)cc(OCC)c1OCC | -12.5
CN(Cc1ncc[nH]1)Cc1cn(-c2ccccc2)nc1-c1ccc2c(c1)OCO2 | -60.1
COc1ccc(CC(C)NCCC(c2ccccc2)c2ccccc2)cc1 (centres unmarked) | -71.5
CCCN(CCC)S(=O)(=O)c1ccc(N2CCCC2=O)c([N+](=O)[O-])c1 | -19.3
CCOC(=O)C1(Cc2ccccc2)CCN(C2Cc3ccccc3C2)CC1 | -66.4
